From article PMC6212790, “How bacterial xenogeneic silencer rok distinguishes foreign from self DNA in its resident genome”
The full ranking holds about 33,000 sequences; the median of “e-score” is about -0.038, and the highest 2% start at about 0.33. The entries come from a sample that favours the highest values as a whole.

The sequences below were run against T1, GST-Rok-C97-191 (Bacillus subtilis subsp. subtilis str. …, UniProt O34857 97-191) (assay: protein binding microarray; Rok is a gene silencer of Bacillus subtilis; high values mean tight binding). Conditions: protein: recombinant; tags: GST (pTH5325, pDEST15-Magic modified); dsDNA, one strand shown.
T1 sequence: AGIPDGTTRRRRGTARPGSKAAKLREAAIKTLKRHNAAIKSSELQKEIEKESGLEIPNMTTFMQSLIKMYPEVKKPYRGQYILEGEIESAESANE
In short: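 Each has a 25-mer constant primer and a 35-mer variable part from a de Bruijn sequence of order 10, covering every non-palindromic 8-mer at least 32 times (palindromic 16). Preference for each 8-mer is given as a rank-based, unitless enrichment score (E-score). Its range runs from 0.5 (most favored) to −0.5 (most disfavored).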

Row | Sequence | binding signal
1 | AGTGGATG | -0.131 E-score
2 | GAACGTTA | 0.178 E-score
3 | CTCTTTCC | -0.0674 E-score
4 | ACTACCCG | 0.0272 E-score
5 | TACGTATA | 0.349 E-score
6 | CAGCTGCA | -0.0452 E-score
7 | GTAAAATA | 0.306 E-score
8 | GGTCCTTA | 0.0575 E-score
9 | AACTAATA | 0.288 E-score
10 | GCTAACCA | -0.102 E-score
11 | GAGAACCC | -0.104 E-score
12 | ATACTAAA | 0.39 E-score
13 | AACTAACT | 0.352 E-score
14 | CGTCCACG | -0.161 E-score
15 | AAGCTGTC | 0.0421 E-score
16 | CATAGTGC | -0.076 E-score
17 | CATACATG | 0.171 E-score
18 | CGATAGAA | 0.359 E-score
19 | CACGTATA | 0.228 E-score
20 | AATATAGT | 0.337 E-score
21 | AATGTACG | 0.155 E-score
22 | ATGTAGAA | 0.38 E-score
23 | AGCATAAG | -0.133 E-score
24 | TAAGCATA | 0.00925 E-score
25 | TCTAGTAA | 0.265 E-score

Row | Sequence | binding signal
26 | CCTTATAA | 0.0808 E-score
27 | CTTAAAGA | -0.126 E-score
28 | CCTGTCCC | 0.0167 E-score
29 | AATAGCTA | 0.329 E-score
30 | ATATATTC | 0.374 E-score
31 | GATATCGA | 0.223 E-score
32 | ATACTACA | 0.388 E-score
33 | TAATTCCA | 0.207 E-score
34 | AGTATTTA | 0.301 E-score
35 | AGGGTCGC | -0.122 E-score
36 | CTCTTTAC | 0.0967 E-score
37 | CATGGTGC | -0.16 E-score
38 | ATGTACAT | 0.377 E-score
39 | AATAAAAA | 0.295 E-score
40 | AAATTATG | 0.224 E-score
41 | CCAAATAC | 0.137 E-score
42 | AGTTCTAC | 0.386 E-score
43 | ATTCTATC | 0.414 E-score
44 | AACTAGAG | 0.0733 E-score
45 | CCCACCTA | -0.0708 E-score
46 | TGTAAAAA | 0.34 E-score
47 | CTAGTTGA | 0.2 E-score
48 | AATACAAA | 0.313 E-score
49 | CAGCCTTA | -0.151 E-score
50 | ATAATTTA | 0.354 E-score

Row | Sequence | binding signal
51 | GATATAGA | 0.244 E-score
52 | TTACTGAA | 0.144 E-score
53 | GGAGTAAA | 0.000261 E-score
54 | ACTTTGGA | -0.0486 E-score
55 | ATAAACTC | 0.173 E-score
56 | ATCGCCGC | -0.0266 E-score
57 | CTAAAATA | 0.295 E-score
58 | ACAGTCCC | -0.126 E-score
59 | GGAAAACA | -0.00212 E-score
60 | AGGGCACA | -0.171 E-score
61 | ATGAACTC | -0.191 E-score
62 | AACTATAT | 0.415 E-score
63 | ACTAGAAC | 0.255 E-score
64 | ATGCAGTC | -0.0482 E-score
65 | AACATCTA | 0.165 E-score
66 | AGCAGTCC | -0.0761 E-score
67 | AGCTATCA | 0.335 E-score
68 | AAAGTACC | 0.291 E-score
69 | GATAGCAA | 0.137 E-score
70 | TACGACAA | 0.151 E-score
71 | CAGCTAAA | 0.0943 E-score
72 | ATCTTAGG | -0.016 E-score
73 | ATAGTTGG | 0.00189 E-score
74 | ATAATGTA | 0.405 E-score
75 | GATGTAAA | 0.164 E-score

Row | Sequence | binding signal
76 | AGCGTTTG | 0.0655 E-score
77 | CAATCTAA | 0.232 E-score
78 | CCTAATAA | -0.00276 E-score
79 | GCATACTA | 0.241 E-score
80 | CTTGTATA | 0.18 E-score
81 | CGTTTGTA | 0.113 E-score
82 | GGTATAGA | 0.221 E-score
83 | GCATCAAC | 0.0173 E-score
84 | AAGTGGCC | -0.135 E-score
85 | ATATATAT | 0.443 E-score
86 | CCATCTAC | 0.213 E-score
87 | CTACTTTA | 0.337 E-score
88 | CGCCAGCG | -0.123 E-score
89 | TAATGTAA | 0.357 E-score
90 | ATTAGCAC | 0.0299 E-score
91 | CGAATCAA | -0.196 E-score
92 | CATATGAA | -0.0194 E-score
93 | ATGTACAA | 0.317 E-score
94 | AATCCTTA | 0.107 E-score
95 | ATGTACTC | 0.178 E-score
96 | GTTGTATA | 0.351 E-score
97 | AATGTATA | 0.35 E-score
98 | CAGCCCAG | -0.136 E-score
99 | AACAGTAA | 0.285 E-score
100 | CCTAATGC | -0.154 E-score

Row | Sequence | binding signal
101 | GCACAAAC | -0.0175 E-score
102 | AATAGATC | 0.161 E-score
103 | CCTAGCTA | 0.144 E-score
104 | AAGGCAGC | 0.0072 E-score
105 | AGTACTAT | 0.367 E-score
106 | CGCTACGA | 0.0242 E-score
107 | AGCTACAC | 0.169 E-score
108 | GAATAGAA | 0.209 E-score
109 | CGGTAGAC | -0.0972 E-score
110 | AAGTTGGA | -0.145 E-score
111 | GACTTTAC | -0.0515 E-score
112 | ACATCGAG | 0.0748 E-score
113 | ACTACGAT | 0.362 E-score
114 | AGATAGTC | 0.0233 E-score
115 | GCTAGATA | 0.288 E-score
116 | AAAATTAC | 0.327 E-score
117 | CAATAGTA | 0.33 E-score
118 | CATTTACG | 0.0408 E-score
119 | CTATTGGC | -0.0724 E-score
120 | CCAACCTA | -0.0204 E-score
121 | ATATAGCC | 0.135 E-score
122 | ATATTTAG | 0.201 E-score
123 | AAATTACC | 0.365 E-score
124 | CGACTACC | 0.000144 E-score
125 | TAACAGTA | 0.342 E-score

Row | Sequence | binding signal
126 | ACTCGTAC | 0.0277 E-score
127 | GAAATTAC | 0.359 E-score
128 | GGTAAATA | 0.318 E-score
129 | AGTATATA | 0.428 E-score
130 | AAATATAT | 0.417 E-score
131 | AATGTACT | 0.296 E-score
132 | AATTCTAC | 0.421 E-score
133 | GTGCGGGA | -0.196 E-score
134 | TCATACCA | 0.0725 E-score
135 | GGAAACAA | 0.0324 E-score
136 | GAAGGCTA | -0.0559 E-score
137 | ACCAACTA | 0.161 E-score
138 | TTACGTAA | 0.261 E-score
139 | ATACTTAA | 0.00261 E-score
140 | CAGCTCGG | -0.0345 E-score
141 | CCTAAATC | -0.11 E-score
142 | CTGGAACC | -0.0259 E-score
143 | ATTCGCGG | -0.0504 E-score
144 | CTGACAAG | -0.143 E-score
145 | TGAAAGCA | 0.0344 E-score
146 | CTGTAAAA | 0.0478 E-score
147 | ATTAGTTA | 0.336 E-score
148 | ATACAAAA | 0.276 E-score
149 | GATAAAGC | -0.0584 E-score
150 | ATTTACTG | 0.319 E-score

Row | Sequence | binding signal
151 | AGTGGAAT | -0.0459 E-score
152 | CATAGTAA | 0.272 E-score
153 | GATTCTGC | 0.0425 E-score
154 | AAATGTAG | 0.286 E-score
155 | TCCTGCGA | -0.149 E-score
156 | CTAGTCGA | 0.131 E-score
157 | ATAAACTA | 0.359 E-score
158 | CCTTAGAC | -0.116 E-score
159 | AACTAACA | 0.126 E-score
160 | ACATGCTA | 0.33 E-score
161 | GTTTGTTA | 0.13 E-score
162 | CCTTTCTA | 0.108 E-score
163 | GGAAACTA | 0.354 E-score
164 | AGCAATGA | -0.189 E-score
165 | CTATCTAC | 0.433 E-score
166 | ACTATCTC | 0.263 E-score
167 | CGTAAGTA | 0.16 E-score
168 | GTCGTAAC | 0.0491 E-score
169 | GGTCTGCA | -0.0588 E-score
170 | CACTAATA | 0.33 E-score
171 | ACGTTTTC | 0.12 E-score
172 | ATACTAGC | 0.288 E-score
